Laboratory results from PubChem BioAssay (NCATS).
Where “and” joins values, the source holds several entries; their conditions need not be identical. Equal values may be shown once. Inconclusive results are not listed. Entries that show only a call come without a potency. Calls of active or inactive are those of the source. Unless noted, the call rests on the fitted dose curve; in most records, active means well fitted curve in the direction sought with a large enough effect; inconclusive means small, poorly fitted or top-dose-only effect, or another doubt; inactive means no such curve, though single readings can be large; an effect the other way counts as inactive or inconclusive. Peptide text beside a SMILES is read from it.

Columns and labels:
[1] = biological target: Galactokinase (Homo sapiens) (UniProt P51570); assay: qHTS Validation Assay for Inhibitors of Human Galactokinase (GALK) (AID 493189); conditions: purified human GALK enzyme activity, qHTS 7-point titration; series mostly up to 57.5 µM
Procedure, shortened: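 GALK (5 nM) with 35 uM ATP and 100 uM galactose in HEPES pH 8.0 with MgCl2, NaCl, DTT and BSA. Reaction ran 1 h at room temperature. Residual ATP read by Kinase-Glo Plus luminescence.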

[2] = Validation screen for small molecules that induce DNA re-replication in SW480 colon adenocarcinoma cells (AID 504364); conditions: DNA re-replication phenotype (high-content imaging); series mostly up to 46.1 µM
Procedure, shortened: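 Hoechst-stained SW480 nuclei, imaged at 405 nm excitation after 48 hr compound exposure, were counted for elevated DNA content as the re-replication signal.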

[3] = biological target: Peptidyl-prolyl cis-trans isomerase NIMA-interacting 1 (Homo sapiens) (UniProt Q13526); assay: qHTS Validation Assay to Find Inhibitors of Pin1 (AID 504536; active means well fitted inhibition curve with a large enough effect in the polarisation, with a control signal flat, not every such curve was filed as active; the % refers to the polarisation); conditions: Pin1 fluorescence polarization peptide binding assay; series mostly up to 57.5 µM
Procedure, shortened: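 Fluorescence polarization competition: compounds (titration) displace HiFluor-488-labeled Pin1-1b peptide from Pin1 (0.3 uM final) in pH 7.5 HEPES buffer with DTT, 10 min at room temperature; %Activity normalized to no-enzyme wells, curves fitted.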

[4] = biological target: Phosphoglycerate kinase, glycosomal (Trypanosoma brucei brucei) (UniProt P07378); assay: qHTS Validation Assay to Find Inhibitors of Phosphoglycerate Kinase (AID 504547); conditions: enzymatic PGK inhibition, coupled luminescence read-out; series mostly up to 57.5 µM
Procedure, shortened: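 In TEA buffer (100mM, pH 7.6) containing 5mM MgCl2 and 0.01% Tween-20, the GAPDH-coupled PGK reaction proceeded for 60 minutes at room temperature before a single luminescence reading using Kinase-Glo Plus.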

[5] = biological target: phosphoglycerate mutase (Leishmania major) (UniProt Q4Q090); assay: qHTS Validation Assay to Find Inhibitors of Phosphoglycerate Mutase (AID 504548); conditions: biochemical enzyme activity; series mostly up to 57.5 µM
Procedure, shortened: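 Lm PGAM 1.25nM final; 100 mM TEA pH 7.6, 5 mM MgCl2, 0.01% Tween-20; 45 min RT; Kinase-GloPlus, 10 min; end-point luminescence. Enzyme-free wells as negative controls.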

[6] = biological target: Ubiquitin carboxyl-terminal hydrolase 1 (Homo sapiens) (UniProt O94782); assay: Inhibitors of USP1/UAF1: Pilot qHTS (AID 504865); conditions: purified USP1/UAF1, Ub-rhodamine cleavage fluorescence; series mostly up to 114 µM; further: nearly all actives have a fitted effect of over 35% in size; further: potency means the concentration at half of the fitted maximal effect
Procedure, shortened: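 USP1/UAF1 complex at 1 nM preincubated 15 min at room temperature with compound, then Ub-Rho substrate added at 150 nM final. Fluorescence (480/540 nm) read kinetically in 50 mM HEPES pH 7.8, 0.5 mM EDTA, 1 mM TCEP, 0.1 mg/ml BSA, 0.01% Tween-20.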

[7] = biological target: Estrogen receptor (Homo sapiens) (UniProt P03372); assay: qHTS assay for small molecule antagonists of estrogen receptor alpha signaling (AID 588513; active means well fitted curve in the direction sought with a large enough effect in the signal ratio, with a control signal flat, not every such curve was filed as active; the % refers to the signal ratio); conditions: ER-alpha-UAS-bla HEK293, beta-lactamase ratio, antagonist mode; series mostly up to 76.9 µM
Procedure, shortened: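 ER-alpha-UAS-bla GripTite HEK 293 cells in 2% charcoal/dextran-treated FBS medium; compounds titrated (1:2, duplicate), then stimulated with 0.5 nM 17-beta-estradiol for 18 h at 37C. CCF4 beta-lactamase fluorescence; Hill-fit IC50 and efficacy.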

[8] = biological target: Bile acid receptor (Homo sapiens) (UniProt Q96RI1); assay: qHTS assay for small molecule antagonists of farnesoid X receptor signaling (AID 588526; calls by dose curve; further: potency means the concentration at half of the fitted maximal effect); conditions: HEK293T FXR-UAS-bla, beta-lactamase ratio, antagonist mode; series mostly up to 76.7 µM
Procedure, shortened: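 Concentration-response titrations were fitted to the Hill equation for half-maximal inhibition and maximal response, with data normalised to 50 uM chenodeoxycholic acid and DMSO control wells. Cells: FXR-UAS-bla HEK293T, dialyzed FBS.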

[9] = biological target: Glucocorticoid receptor (Homo sapiens) (UniProt P04150); assay: qHTS assay for small molecule agonists of glucocorticoid receptor signaling (AID 588532; active means well fitted curve in the direction sought with a large enough effect in the signal ratio, with a control signal flat; the % refers to the signal ratio); conditions: HeLa MMTV-bla, beta-lactamase ratio, agonist, 18 h; stronger effect = higher value; percent of dexamethasone control, DMSO zero
Procedure, shortened: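 Stimulation of a glucocorticoid response element-driven beta-lactamase gene was measured in HeLa cells. Responses were scaled between DMSO basal and 0.1 uM dexamethasone, then fitted for half-maximal stimulation.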

[10] = biological target: Glucocorticoid receptor (Homo sapiens) (UniProt P04150); assay: qHTS assay for small molecule antagonists of glucocorticoid receptor signaling (AID 588533; active means well fitted inhibition curve with a large enough effect in the signal ratio, with a control signal flat, not every such curve was filed as active; the % refers to the signal ratio;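 further: cells stimulated with 2 nM dexamethasone as agonist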); conditions: HeLa MMTV-bla, GRE beta-lactamase ratio, antagonist mode, 18 h; series mostly up to 76.8 µM
Procedure, shortened: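 Antagonist-mode qHTS: compound titrations added to GRE-bla HeLa cells, then dexamethasone 2 nM final; 18 h, 37 C. CCF4 FRET fluorescence normalized to dexamethasone and DMSO; IC50 from Hill fit.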

[11] = qHTS assay for small molecule antagonists of peroxisome proliferator-activated receptor delta signaling (AID 588535; active means well fitted inhibition curve with a large enough effect in the signal ratio, with a control signal flat, not every such curve was filed as active; the % refers to the signal ratio;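 on max response: cells co-treated with a PPAR-delta agonist as stimulator during compound exposure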); conditions: HEK293T PPARd-UAS-bla, beta-lactamase FRET ratio, 18 h; 460 nm channel
Procedure, shortened: (§1)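 Compounds tested in titration on PPAR-delta-UAS-bla HEK293T cells grown in charcoal/dextran-stripped serum (2%); beta-lactamase activity read via CCF4 emission at 460 and 530 nm.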

[12] = biological target: Peroxisome proliferator-activated receptor delta (Homo sapiens) (UniProt Q03181); assay: as above; conditions: HEK293T PPARd-UAS-bla, beta-lactamase FRET ratio, 18 h; series mostly up to 76.7 µM
Procedure, shortened: as §1

[13] = biological target: Peroxisome proliferator-activated receptor gamma (Homo sapiens) (UniProt P37231); assay: qHTS assay for small molecule agonists of peroxisome proliferator-activated receptor gamma signaling (AID 588536; active means well fitted curve in the direction sought with a large enough effect in the signal ratio, with a control signal flat, not every such curve was filed as active; the % refers to the signal ratio); conditions: HEK293 PPARg-UAS-bla, beta-lactamase ratio, 16 h, percent of rosiglitazone response, DMSO as zero; series mostly up to 76.7 µM
Procedure, shortened: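 Compound treatment: 16 h, 37 C, HEK293 GeneBLAzer cells. Detection: CCF4, 2 h RT. Values: Hill-fit EC50, efficacy as % of 2 uM rosiglitazone.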

[14] = qHTS assay for small molecule agonists of retinoid X receptor alpha signaling (AID 588544); conditions: HEK293T RXRa-UAS-bla, beta-lactamase reporter, 18 h; 530 nm emission
[15] = biological target: Peroxisome proliferator-activated receptor gamma (Homo sapiens) (UniProt P37231); assay: qHTS assay for small molecule antagonists of peroxisome proliferator-activated receptor gamma signaling (AID 588537; active means well fitted inhibition curve with a large enough effect in the signal ratio, with a control signal flat, not every such curve was filed as active; the % refers to the signal ratio;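 further: reporter cells co-stimulated with 50 nM rosiglitazone agonist during compound treatment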); conditions: HEK293 PPARg-UAS-bla, beta-lactamase ratio, antagonist mode; series mostly up to 76.8 µM
Procedure, shortened: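 HEK293 cells, PPAR-gamma-UAS-bla, 3000/well. Pre-incubation 6-6.5 h, 37 C. Compound titration with rosiglitazone 50 nM final, 16 h. CCF4 dye, 2 h RT, dual-emission fluorescence.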

[16] = biological target: Androgen receptor (Homo sapiens) (UniProt P10275); assay: qHTS assay for small molecule agonists of androgen receptor signaling (AID 588515; active means well fitted curve in the direction sought with a large enough effect in the signal ratio, with a control signal flat; the % refers to the signal ratio); conditions: AR-UAS-bla HEK293, beta-lactamase ratio, agonist 16 h; stronger effect = higher value
Procedure, shortened: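 Stimulation of an AR-responsive β-lactamase reporter in GripTite HEK293 cells was measured after 16 h compound exposure at 37 °C, via CCF4 fluorescence after 2 h RT. EC50 from Hill fits, normalized to R1881 at 30 nM.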

[17] = biological target: Androgen receptor (Homo sapiens) (UniProt P10275); assay: qHTS assay for small molecule antagonists of androgen receptor signaling (AID 588516; active means well fitted curve in the direction sought with a large enough effect in the signal ratio, with a control signal flat, not every such curve was filed as active; the % refers to the signal ratio); conditions: AR-UAS-bla HEK293, beta-lactamase ratio, antagonist mode, 16 h; series mostly up to 76.8 µM
Procedure, shortened: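 AR-UAS-bla GripTite HEK 293 cells (2000/well) treated with compound titrations plus 10 nM R1881 for 16 h at 37C. Beta-lactamase read by CCF4 FRET (460/530 nm); IC50 from Hill fits, normalized to R1881 and DMSO control wells.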

[18] = biological target: Vitamin D3 receptor (Homo sapiens) (UniProt P11473); assay: qHTS assay for small molecule antagonists of vitamin D receptor signaling (AID 588541; calls by dose curve;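 further: receptor activated by calcitriol during compound treatment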); conditions: HEK293T VDR-UAS-bla, beta-lactamase ratio, antagonist mode; series mostly up to 76.7 µM
Procedure, shortened: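 VDR-UAS-bla HEK293T cells (2000/well, 2% charcoal-stripped FBS) were treated with titrated compounds plus 1-alpha,25-dihydroxyvitamin D3 (50 nM or 3 nM final) for 16 h at 37 C. CCF4 beta-lactamase fluorescence was read; Hill fits gave IC50.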

[19] = biological target: Vitamin D3 receptor (Homo sapiens) (UniProt P11473); assay: qHTS assay for small molecule agonists of vitamin D receptor signaling (AID 588543; calls by dose curve); conditions: HEK293T VDR-UAS-bla, beta-lactamase ratio, 16 h; series mostly up to 76.8 µM
Procedure, shortened: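 VDR-UAS-bla HEK293T cells, 2000/well, 2% charcoal-stripped FBS; compound titration 16 h at 37 C; CCF4 beta-lactamase ratio read. Normalized to 50 nM 1-alpha,25-dihydroxyvitamin D3 (100%) and DMSO; Hill fit gives EC50, efficacy.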

[20] = biological target: DNA dC->dU-editing enzyme APOBEC-3G (Homo sapiens) (UniProt Q9HC16); assay: qHTS for inhibitors of Vif-A3G interactions: Validation (AID 588379); conditions: Vif-A3G protein interaction assay; series mostly up to 46.1 µM
Procedure, shortened: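 Yellow fluorescence (Ex 488, Em 500-530) of Vif-coexpressing HeLa A3G-eYFP cells, scanned by Acumen cytometer, reports blocked A3G degradation. Cells plated at 700/well overnight at 37 deg C before compound addition, then a further overnight compound incubation at 37 deg C.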

Sequence of Peroxisome proliferator-activated receptor delta (Homo sapiens) (Q03181 whole entry, looked up): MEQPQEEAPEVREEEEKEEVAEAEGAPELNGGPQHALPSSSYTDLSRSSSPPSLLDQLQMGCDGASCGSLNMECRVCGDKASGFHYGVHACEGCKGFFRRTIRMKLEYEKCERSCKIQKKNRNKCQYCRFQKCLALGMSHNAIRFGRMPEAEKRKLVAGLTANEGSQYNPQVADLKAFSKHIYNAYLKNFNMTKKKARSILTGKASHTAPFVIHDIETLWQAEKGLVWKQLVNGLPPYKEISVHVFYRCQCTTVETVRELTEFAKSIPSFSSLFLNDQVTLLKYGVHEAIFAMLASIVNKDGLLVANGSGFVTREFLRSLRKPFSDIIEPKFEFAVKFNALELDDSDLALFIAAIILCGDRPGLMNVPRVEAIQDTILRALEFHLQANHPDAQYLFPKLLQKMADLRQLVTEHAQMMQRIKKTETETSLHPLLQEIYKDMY
Sequence of Estrogen receptor (Homo sapiens) (P03372 whole entry, looked up): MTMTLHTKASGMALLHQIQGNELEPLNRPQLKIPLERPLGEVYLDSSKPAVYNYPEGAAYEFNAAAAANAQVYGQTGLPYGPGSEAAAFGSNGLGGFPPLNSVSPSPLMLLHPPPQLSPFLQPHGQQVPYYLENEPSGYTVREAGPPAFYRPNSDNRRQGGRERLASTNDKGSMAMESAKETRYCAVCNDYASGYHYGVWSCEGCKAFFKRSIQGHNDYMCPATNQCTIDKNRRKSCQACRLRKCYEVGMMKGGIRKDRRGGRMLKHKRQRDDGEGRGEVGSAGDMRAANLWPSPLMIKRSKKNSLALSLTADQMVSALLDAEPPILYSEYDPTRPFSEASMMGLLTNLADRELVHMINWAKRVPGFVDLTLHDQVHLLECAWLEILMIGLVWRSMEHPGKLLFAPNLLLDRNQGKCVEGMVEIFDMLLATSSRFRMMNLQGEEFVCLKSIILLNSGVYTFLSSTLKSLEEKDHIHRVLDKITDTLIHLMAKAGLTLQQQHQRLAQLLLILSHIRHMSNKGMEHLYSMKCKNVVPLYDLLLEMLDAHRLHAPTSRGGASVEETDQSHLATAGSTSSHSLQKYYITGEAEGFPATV
Sequence of Ubiquitin carboxyl-terminal hydrolase 1 (Homo sapiens) (O94782 whole entry, looked up): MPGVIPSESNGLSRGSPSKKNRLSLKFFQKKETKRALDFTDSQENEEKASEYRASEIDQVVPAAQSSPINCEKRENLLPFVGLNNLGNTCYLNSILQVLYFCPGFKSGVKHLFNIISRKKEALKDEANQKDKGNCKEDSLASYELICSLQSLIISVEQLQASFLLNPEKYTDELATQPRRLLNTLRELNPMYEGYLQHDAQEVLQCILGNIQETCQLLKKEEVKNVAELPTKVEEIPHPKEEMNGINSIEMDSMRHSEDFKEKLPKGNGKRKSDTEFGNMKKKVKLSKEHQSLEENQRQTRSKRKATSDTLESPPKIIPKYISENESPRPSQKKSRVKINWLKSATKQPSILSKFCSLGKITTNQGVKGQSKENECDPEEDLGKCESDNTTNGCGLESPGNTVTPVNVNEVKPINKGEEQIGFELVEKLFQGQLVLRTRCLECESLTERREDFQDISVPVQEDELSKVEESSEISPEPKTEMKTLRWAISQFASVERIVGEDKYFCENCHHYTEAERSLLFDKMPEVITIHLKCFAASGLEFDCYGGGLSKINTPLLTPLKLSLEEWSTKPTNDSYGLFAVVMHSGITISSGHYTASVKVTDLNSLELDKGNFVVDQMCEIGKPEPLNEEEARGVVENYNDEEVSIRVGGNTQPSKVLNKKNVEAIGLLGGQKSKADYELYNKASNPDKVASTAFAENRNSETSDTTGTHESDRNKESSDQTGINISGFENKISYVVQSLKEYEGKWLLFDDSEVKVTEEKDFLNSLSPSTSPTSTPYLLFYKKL
Sequence of DNA dC->dU-editing enzyme APOBEC-3G (Homo sapiens) (Q9HC16 whole entry, looked up): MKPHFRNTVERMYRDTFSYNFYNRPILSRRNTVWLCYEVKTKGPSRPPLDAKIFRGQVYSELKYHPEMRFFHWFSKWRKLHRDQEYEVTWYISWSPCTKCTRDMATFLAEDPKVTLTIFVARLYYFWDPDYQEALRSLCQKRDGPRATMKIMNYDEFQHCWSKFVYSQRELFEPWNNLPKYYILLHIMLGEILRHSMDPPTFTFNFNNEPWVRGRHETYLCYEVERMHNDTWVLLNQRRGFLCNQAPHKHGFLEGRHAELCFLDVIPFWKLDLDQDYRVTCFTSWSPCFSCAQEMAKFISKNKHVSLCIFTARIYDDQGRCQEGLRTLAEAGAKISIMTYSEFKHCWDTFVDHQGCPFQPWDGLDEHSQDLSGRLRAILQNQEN
Sequence of Peroxisome proliferator-activated receptor gamma (Homo sapiens) (P37231 whole entry, looked up): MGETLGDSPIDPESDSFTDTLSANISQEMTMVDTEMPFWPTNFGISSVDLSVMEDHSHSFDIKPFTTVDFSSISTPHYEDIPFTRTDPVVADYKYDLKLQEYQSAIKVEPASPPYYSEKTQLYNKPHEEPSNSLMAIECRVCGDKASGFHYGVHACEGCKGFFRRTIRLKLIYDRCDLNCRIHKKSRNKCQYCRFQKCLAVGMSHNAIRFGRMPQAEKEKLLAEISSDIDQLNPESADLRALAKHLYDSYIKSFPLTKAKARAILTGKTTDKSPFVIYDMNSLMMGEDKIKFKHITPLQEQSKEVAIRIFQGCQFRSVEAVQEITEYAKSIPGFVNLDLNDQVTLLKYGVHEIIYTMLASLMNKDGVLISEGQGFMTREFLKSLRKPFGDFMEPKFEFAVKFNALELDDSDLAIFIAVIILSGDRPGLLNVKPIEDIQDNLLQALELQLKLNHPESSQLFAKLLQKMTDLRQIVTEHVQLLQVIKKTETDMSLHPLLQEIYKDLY
Sequence of Bile acid receptor (Homo sapiens) (Q96RI1 whole entry, looked up): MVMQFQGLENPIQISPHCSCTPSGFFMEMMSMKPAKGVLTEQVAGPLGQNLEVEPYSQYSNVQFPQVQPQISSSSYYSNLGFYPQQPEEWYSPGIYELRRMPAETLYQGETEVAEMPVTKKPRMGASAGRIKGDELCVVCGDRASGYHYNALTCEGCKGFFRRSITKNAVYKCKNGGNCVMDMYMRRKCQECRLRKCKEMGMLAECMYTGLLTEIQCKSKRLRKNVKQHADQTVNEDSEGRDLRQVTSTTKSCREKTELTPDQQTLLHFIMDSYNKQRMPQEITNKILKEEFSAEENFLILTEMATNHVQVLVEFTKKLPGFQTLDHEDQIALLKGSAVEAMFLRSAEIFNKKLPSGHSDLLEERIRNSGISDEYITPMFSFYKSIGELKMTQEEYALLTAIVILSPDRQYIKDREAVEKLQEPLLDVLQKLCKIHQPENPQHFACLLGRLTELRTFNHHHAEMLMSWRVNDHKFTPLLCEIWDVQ
Sequence of Glucocorticoid receptor (Homo sapiens) (P04150 whole entry, looked up): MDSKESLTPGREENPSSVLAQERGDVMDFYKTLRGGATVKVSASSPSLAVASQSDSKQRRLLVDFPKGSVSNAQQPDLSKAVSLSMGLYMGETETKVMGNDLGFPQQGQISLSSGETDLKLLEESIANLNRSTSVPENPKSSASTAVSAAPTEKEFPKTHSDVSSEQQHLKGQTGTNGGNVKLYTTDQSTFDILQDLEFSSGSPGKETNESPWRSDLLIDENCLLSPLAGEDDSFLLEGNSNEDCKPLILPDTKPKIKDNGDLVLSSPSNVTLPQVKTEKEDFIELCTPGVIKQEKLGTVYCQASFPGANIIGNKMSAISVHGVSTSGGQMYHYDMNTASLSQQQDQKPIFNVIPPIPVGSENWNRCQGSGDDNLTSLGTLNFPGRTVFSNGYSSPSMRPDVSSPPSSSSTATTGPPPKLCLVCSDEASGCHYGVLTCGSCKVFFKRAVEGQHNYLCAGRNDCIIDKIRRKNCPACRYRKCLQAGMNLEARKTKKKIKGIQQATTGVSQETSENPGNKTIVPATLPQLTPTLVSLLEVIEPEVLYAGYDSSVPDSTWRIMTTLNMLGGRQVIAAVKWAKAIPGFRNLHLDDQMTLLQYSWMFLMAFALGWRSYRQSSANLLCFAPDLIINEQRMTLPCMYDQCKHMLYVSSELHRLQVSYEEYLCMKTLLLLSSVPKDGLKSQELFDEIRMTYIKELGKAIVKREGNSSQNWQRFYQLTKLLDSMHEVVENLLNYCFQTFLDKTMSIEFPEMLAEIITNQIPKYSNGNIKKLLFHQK
Sequence of Vitamin D3 receptor (Homo sapiens) (P11473 whole entry, looked up): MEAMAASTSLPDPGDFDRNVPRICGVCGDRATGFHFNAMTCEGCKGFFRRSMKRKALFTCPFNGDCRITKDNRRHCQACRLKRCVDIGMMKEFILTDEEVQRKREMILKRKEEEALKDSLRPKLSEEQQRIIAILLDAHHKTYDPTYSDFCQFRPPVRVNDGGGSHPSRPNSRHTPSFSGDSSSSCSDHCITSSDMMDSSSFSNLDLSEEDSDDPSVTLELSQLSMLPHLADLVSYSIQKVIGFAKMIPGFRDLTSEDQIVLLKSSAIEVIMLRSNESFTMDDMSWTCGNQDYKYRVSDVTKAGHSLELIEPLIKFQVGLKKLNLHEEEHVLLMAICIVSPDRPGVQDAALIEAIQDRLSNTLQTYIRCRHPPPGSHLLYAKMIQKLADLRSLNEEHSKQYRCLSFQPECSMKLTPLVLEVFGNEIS
Sequence of Galactokinase (Homo sapiens) (P51570 whole entry, looked up): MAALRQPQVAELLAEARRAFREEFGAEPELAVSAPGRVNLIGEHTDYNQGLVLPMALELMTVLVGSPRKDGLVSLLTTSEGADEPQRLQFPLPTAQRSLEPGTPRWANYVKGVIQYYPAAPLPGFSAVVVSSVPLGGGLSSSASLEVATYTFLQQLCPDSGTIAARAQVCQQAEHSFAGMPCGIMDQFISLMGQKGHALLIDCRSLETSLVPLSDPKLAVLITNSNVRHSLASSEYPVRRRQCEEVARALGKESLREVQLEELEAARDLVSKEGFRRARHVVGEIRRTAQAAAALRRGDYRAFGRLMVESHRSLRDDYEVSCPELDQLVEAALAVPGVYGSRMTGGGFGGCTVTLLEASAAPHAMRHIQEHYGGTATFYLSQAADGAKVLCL
Sequence of Peptidyl-prolyl cis-trans isomerase NIMA-interacting 1 (Homo sapiens) (Q13526 whole entry, looked up): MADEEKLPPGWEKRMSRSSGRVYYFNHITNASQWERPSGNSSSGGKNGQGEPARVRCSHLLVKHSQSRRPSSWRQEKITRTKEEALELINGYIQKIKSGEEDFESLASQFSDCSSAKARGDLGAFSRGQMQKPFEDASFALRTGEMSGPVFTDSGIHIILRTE

CC[N+](C)(C)Cc1ccccc1Br
outcome [1]: inactive | outcome [2]: inactive

CN1Cc2c(N)cccc2C(c2ccccc2)C1 (stereo unspecified)
outcome [1]: inactive | outcome [2]: inactive | outcome [3]: inactive | outcome [4]: inactive | outcome [5]: inactive

CC(NNC(=O)c1ccccc1)c1ccccc1 (stereo unspecified)
Potency [6]: inactive

Cc1cc(/C=C/c2ccc3cc(N(C)C)ccc3[n+]2C)c(C)n1-c1ccccc1
Potency [6]: 44.7 µM (active)

CCCCCCCC/C=C\CCCCCCCC(=O)O
Potency [6]: 35.5 µM (active) | outcome [7]: inactive | Potency [8]: inactive | activation [9]: -2.91% (inactive) and 1.43% (inactive) | outcome [10]: inactive | max response [11]: 18% and 10.3% | outcome [12]: inactive | outcome [13]: inactive | max response [14]: -22.4% and -10.3%

O=C(O)CN(CCN(CC(=O)O)CC(=O)O)CC(=O)O
Potency [6]: inactive | outcome [13]: inactive | outcome [15]: inactive | max response [14]: -4.26% and -8.64%

CC(C)=O
outcome [7]: inactive | activation [16]: 7.27% (inactive) | outcome [17]: inactive | max response [11]: -10.3% | outcome [12]: inactive | outcome [13]: inactive | outcome [15]: inactive | outcome [18]: inactive | outcome [19]: inactive | max response [14]: 9.06%

IC(I)I
Potency [6]: inactive | Potency [8]: inactive | activation [9]: 16.8% (inactive) and -7.64% (inactive) | outcome [10]: inactive | max response [11]: 3.49% and 21.3% | outcome [12]: inactive | outcome [13]: inactive | outcome [15]: inactive | max response [14]: 19.8%

CC1=C(/C=C/C(C)=C/C=C/C(C)=C/CO)C(C)(C)CCC1
outcome [20]: inactive | outcome [7]: inactive | outcome [13]: inactive | outcome [18]: inactive | outcome [19]: inactive

CCCCC(CC)COC(=O)CC(C(=O)OCC(CC)CCCC)S(=O)(=O)O (stereo unspecified)
Potency [6]: 50.1 µM (active) | activation [9]: -0.211% (inactive) | outcome [10]: inactive | max response [11]: 46.2% | outcome [12]: inactive | outcome [19]: inactive

CC(=O)N[C@@H](CC(=O)O)C(=O)N[C@@H](CCC(=O)O)C(=O)O (Ac-Asp-Glu-OH)
Potency [6]: inactive | outcome [20]: inactive

Cc1cn([C@H]2C[C@H](O)[C@@H](CO)O2)c(=O)[nH]c1=O
Potency [6]: inactive | outcome [20]: inactive

CC(C)(C)NC(=O)[C@@H]1C[C@@H]2CCCC[C@@H]2CN1C[C@@H](O)[C@H](Cc1ccccc1)NC(=O)[C@H](CC(N)=O)NC(=O)c1ccc2ccccc2n1
Potency [8]: 44.7 µM (active) | outcome [18]: inactive

CC1=C2[C@@H]([C@H](C)CC[C@H]2/C=C(\C)C(=O)O)[C@H](O)C1
outcome [7]: inactive | Potency [8]: inactive | outcome [13]: inactive | max response [14]: 29.1%

CC(Cc1ccc(O)c(O)c1)C(C)Cc1ccc(O)c(O)c1 (stereo unspecified)
outcome [20]: inactive

CC(O)CO (stereo unspecified)
Potency [6]: inactive | outcome [7]: inactive | Potency [8]: inactive | activation [9]: -4.49% (inactive) and -3.73% (inactive) | outcome [10]: inactive | max response [11]: 21.4% and -10.4% | outcome [12]: inactive | outcome [13]: inactive | outcome [15]: inactive | outcome [18]: inactive | outcome [19]: inactive | max response [14]: -9.84% and -15.2%

O=CCCCC=O
outcome [7]: inactive | Potency [8]: inactive | activation [9]: 5.8% (inactive) | max response [11]: 37.6% | outcome [12]: inactive | outcome [18]: inactive | outcome [19]: inactive | max response [14]: 18.3%

C[C@H]1C[C@H]2[C@@H]3CCC4=CC(=O)C=C[C@]4(C)[C@@]3(F)[C@@H](O)C[C@]2(C)[C@@]1(O)C(=O)CO
Potency [6]: inactive | outcome [10]: inactive | outcome [18]: inactive

COC(F)(F)C(Cl)Cl
Potency [6]: inactive

Cc1c(C)c2c(c(C)c1O)CC[C@@](C)(CCC[C@H](C)CCC[C@H](C)CCCC(C)C)O2
Potency [6]: inactive | outcome [20]: inactive

CCCC(=O)Nc1ncnc2c1ncn2[C@@H]1O[C@@H]2COP(=O)(O)O[C@H]2[C@H]1OC(=O)CCC
Potency [6]: inactive | outcome [20]: inactive
